According to PubChem BioAssay (NCI):
This is part of a sample that, as a whole, favours compounds with a hit. Of some 83,000 tested, about 20% had one in any assay.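 Treatment: one concentration, 48 hours, 96-well format. Scoring: percent growth, with anything below 10 considered active.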 A number with no mark means an inactive call. Calls of active or inactive are those of the source.

system: ACHN renal; assay: NCI-60 one-dose screen, 48 h (100 = growth as untreated, 0 = no growth, -100 = all killed); conditions: 10 µM unless noted

Compound | growth
COc1ccc(-n2cc(-c3ccc(Cl)c(Cl)c3)[nH]c2=O)cc1OC | 105%
CN1CCN(S(=O)(=O)O[C@@H]2C(=O)N(c3cc4c5ccccc5ccc4c4ccccc34)[C@H]2c2ccc(F)cn2)CC1 | 92.1%
O=C(O)CCNC1CCCCC1 | 103%
C#C[C@@]1(O)[C@@H](CO)O[C@@H](n2cc(I)c3c(N)ncnc32)[C@@H]1O | 5.08% (active)
COC1=CC2C=C(C3N(c4ccccc4)NC(=O)[C@@H]4CCCN34)C(=O)NC2C=C1 (stereo partly drawn) | 102%
CCCCc1n(Cc2ccc3ccccc3n2)cc[n+]1Cc1ccc2ccccc2c1 | 61.2%
CN1CCN(/C=C2\CC(C(=O)NCc3ccc(Cl)cc3Cl)NC2=O)CC1 (stereo not drawn) | 110%
O=C1NC(SCc2ccc(F)cc2)=N/C1=C/c1cccc(OCc2ccc(Cl)cc2)c1 | -53.7% (active)
NS(=O)(=O)c1ccc(-n2ncc(NC(=O)Nc3ccc(S(=O)(=O)Nc4nccs4)cc3)c2-c2ccccc2)cc1 | 96.5%
N#CC(C#N)=C1NC(c2ccccc2)=C(c2ccccc2)C(c2ccccc2Cl)=C1C#N | 110%
CCOc1ccccc1C(=O)/C=C/c1cc2ccccc2[nH]c1=O | -5.01% (active)
Cc1ccc2nc3nc4ccc[nH]c4cc3c2c1 | 81.8%
C=C1C(=O)O[C@H]2[C@H]1CC/C(C=Nc1c(N)cc(C(F)(F)F)cc1Br)=C\CC[C@@]1(C)O[C@@H]21 | -44.6% (active)
NC(N)=NC(N)=Nc1cc2ccccc2c2ccccc12 | 22.9%
O=C(Nc1ccc(S(=O)(=O)NC2CCCCCC2)cc1)C(c1ccccc1)S(=O)(=O)c1ccc(F)cc1 (stereo not drawn) | 0.641% (active)
O=c1[nH]c2ccccc2cc1-c1nc2ccncc2[nH]1 | 72.2%
Cc1cccc(C)c1NCc1nnc(-c2ccco2)o1 | 101%
Cc1ccc(-c2nc(C#N)c(S(=O)(=O)N(C)CCO)o2)cc1 | 60.7%
Nc1c(C(=O)Nc2ccccc2Cl)sc2nc3c(cc12)CN(Cc1ccccc1)CC3 | 104%

Compound | growth
C#Cc1ccccc1NC(=O)c1sc2nc3c(cc2c1N)CCCCCC3 | 31.1%
CCOCc1cc(C(C)(C)C)ccc1O | 105%
C=C(C)[C@@H]1CC[C@]2(C(=O)OCCOCCOCC[P+](c3ccccc3)(c3ccccc3)c3ccccc3)CC[C@]3(C)[C@H](CC[C@@H]4[C@@]5(C)CC[C@H](OC(=O)C(Cl)Cl)C(C)(C)[C@@H]5CC[C@]43C)[C@@H]12 | -79.2% (active)
CNCc1cccc2c1OCCOCCOCCN(CCN1CCOCC1)S(=O)(=O)c1ccc(cc1)-c1cnc(N)c(n1)C(=O)N2 | 36.7%
Cc1c(Cl)cccc1NC(=O)c1sc2nc3c(cc2c1N)CN(Cc1ccccc1)CC3 | 56.4%
C=C(C)[C@@H]1CC[C@]2(C(=O)NCCCO)CC[C@]3(C)[C@H](CC[C@@H]4[C@@]5(C)CCCNC(C)(C)[C@@H]5CC[C@]43C)[C@@H]12 | 89.5%
COc1cc(/C=N/Nc2nc(-c3ccc(F)cc3)c(C#N)c(N3CCOCC3)n2)ccc1O | 91.3%
C=C(C)[C@@H]1CC[C@]2(C(=O)N=C=S)CC[C@]3(C)[C@H](CC[C@@H]4[C@@]5(C)CCC(=O)C(C)(C)[C@@H]5CC[C@]43C)[C@@H]12 | 27.6%
CC1CCCN(CCCCCOc2ccc3oc4ccc(Cl)cc4c(=O)c3c2)C1 (stereo not drawn) | 89.4%
O=C(Nc1cccc(-c2cccc(F)c2)c1)C1CCN(Cc2cccc3cccnc23)CC1 | 65.5%
CC(=O)Nc1ccc2c(c1)Cc1cc(F)ccc1-2 | 104%
COc1ccc2[nH]c(=O)c(/C=C/C(=O)/C=C/c3ccc(O)c(OC)c3)cc2c1 | 49.9%
CC1=C/C(=N\N=C2/C=C(C)CC(C)(C)C2)CC(C)(C)C1 | 110%
NC(=O)c1ccc(C2C3=C(CCCC3=O)OC3=C2C(=O)c2ccccc2C3=O)cc1 (stereo not drawn) | 27.9%
N#CC1(C#N)C2=C(CCCC2)NC(c2c(F)cccc2Cl)C1(C#N)C#N (stereo not drawn) | 84%
CCCCn1c(=O)c(/C=C/C(=O)/C=C/c2ccc(OC)cc2)cc2cc(Cl)ccc21 | 103%
CCOC(=O)c1ccc(Nc2ncnc3ccc(NC(=O)c4ccccc4)cc23)cc1 | 93.5%
NS(=O)(=O)c1ccc(-n2nc(-c3ccccc3)ccc2=O)cc1 | 108%
CC(=O)Nc1nc2c(c(N)c1C#N)C(c1cccc(Cl)c1)C1=C(CCCC1=O)N2c1sc2c(c1C#N)CCCC2 (stereo not drawn) | 53.3%
